Drawing on PubChem BioAssay (EPA / NIEHS), this text covers outcome and AC50 for 14 molecules.

A short description of test [1]: CCTE_Mundy_HCI_iCellGluta_NOG_NeuriteCount: CCTE's Neurite Outgrowth Assay in iCellGluta cells for Neurite Count, Mundy Lab (AID 2284342; active = hit-call score of the fitted dose curve at least 0.9, where 1 is the maximum;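 note: chemical exposure about 48 hours starting 2 hours after plating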).
Test [2] can be described thus: Tanguay_ZF_120hpf_MO24: Oregon State University Tanguay Lab 24 Hour Post-fertilization zebrafish Assay for Mortality (AID 2284389). The procedure, abridged: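 Dechorionated wild-type zebrafish embryos, 1 per well, statically exposed from 6 hpf at 28C, 0.64% DMSO final. Mortality scored as binary present/absent at 24 hpf by brightfield microscopy, relative to DMSO.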

Test [3] can be described thus: Tanguay_ZF_120hpf_CRAN: Oregon State University Tanguay Lab 120 Hour Post-fertilization zebrafish Assay for Craniofacial Malformation (AID 2284397). The procedure, abridged:
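Dechorionated Tropical 5D wild-type zebrafish embryos, one per well, were statically exposed from 6 to 120 hpf at 28C in 0.64% DMSO, with 5uM trimethyltin chloride as positive control. Craniofacial malformation was scored present/absent by brightfield microscopy, relative to DMSO.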

Test [4] in a line: Tanguay_ZF_120hpf_AXIS: Oregon State University Tanguay Lab 120 Hour Post-fertilization zebrafish Assay for Axial Malformation (AID 2284398). The method in brief: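 Dechorionated 5D wild-type zebrafish embryos exposed statically, one per well, from 6 to 120 hpf at 28C, 0.64% DMSO. Axial malformation scored as present/absent by brightfield microscopy at 120 hpf; dead embryos not scored.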

Test [5] can be described thus: Tanguay_ZF_120hpf_EDEM: Oregon State University Tanguay Lab 120 Hour Post-fertilization zebrafish Assay for Edema Malformation (AID 2284400). The procedure, abridged: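 Dechorionated Tropical 5D wild-type embryos, one per well, statically exposed from 6 to 120 hpf at 28C in 0.64% DMSO. Edema scored present/absent by brightfield microscopy at 120 hpf; dead embryos not scored; fit versus DMSO.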

A short description of test [6]: Tanguay_ZF_120hpf_MUSC: Oregon State University Tanguay Lab 120 Hour Post-fertilization zebrafish Assay for Muscle Malformation (AID 2284401). The procedure, abridged:
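Dechorionated Tropical 5D wild-type zebrafish embryos exposed statically from 6 to 120 hpf at 28C, one per well, in 0.64% DMSO. Muscle malformation scored present/absent by brightfield microscopy at 120 hpf, fitted against DMSO.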

Test [7] in a line: Tanguay_ZF_120hpf_TCHR: Oregon State University Tanguay Lab 120 Hour Post-fertilization zebrafish Assay for Touch Responsive (AID 2284403). The procedure, abridged:
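Dechorionated Tropical 5D wild-type zebrafish embryos, one per well from 6 hpf, were statically exposed to 120 hpf at 28 °C (0.64% DMSO). Touch response was scored present/absent at 120 hpf and not scored in dead larvae.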

Test [8] is described as follows: Tanguay_ZF_120hpf_ANY: Oregon State University Tanguay Lab 120 Hour Post-fertilization zebrafish Assay for Any Mortality and Malformation (AID 2284404). The method in brief: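 Dechorionated Tropical 5D wild-type embryos, one per well from 6 hpf, static exposure in sealed, dark plates at 28C until 120 hpf, 0.64% DMSO final. Brightfield scoring of mortality and malformations as binary presence/absence, pooling 13 morphology endpoints.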

Test [9] can be described thus: CCTE_Padilla_ZF_Score.Craniofacial: CCTE's 144 Hour Post-fertilization zebrafish Assay Score for Craniofacial Malformation, Padilla Lab (AID 2284405). The method in brief: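 Wild-type zebrafish embryos (with chorions), one per well in 10% Hanks', were dosed at 6–8 hpf in sealed plates and kept at 26C. They were rinsed at 5 dpf. At 6 dpf two blinded assessors scored craniofacial malformations by brightfield stereomicroscopy.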

A short description of test [10]: CCTE_Padilla_ZF_Score.Edema: CCTE's 144 Hour Post-fertilization zebrafish Assay Score for Edema Malformation, Padilla Lab (AID 2284406). The procedure, abridged: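 Wild-type zebrafish embryos, one per well in Hanks' solution, dosed at 6-8 hpf, sealed and reared at 26C on a 14:10 h cycle; rinsed on 5 dpf. At 6 dpf, blinded assessors scored edema by stereomicroscopy.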

Test [11] in a line: CCTE_Padilla_ZF_Score.Position: CCTE's 144 Hour Post-fertilization zebrafish Assay Score for Position, Padilla Lab (AID 2284409). The procedure, abridged: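 Wild-type zebrafish embryos (with chorions) exposed singly from 6–8 hpf in sealed wells of Hanks' solution at 26C, rinsed at 5 dpf. At 6 dpf, blinded assessors scored abnormal water-column position by brightfield stereomicroscopy, relative to DMSO.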

Test [12] can be described thus: CCTE_Padilla_ZF_Score.Tail: CCTE's 144 Hour Post-fertilization zebrafish Assay Score for Tail Malformation, Padilla Lab (AID 2284414). The method in brief:
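Wild-type zebrafish embryos, one per well in 200 uL 10% Hanks', dosed at 6-8 hpf, sealed, and kept at 26 C on a 14:10 h light cycle. Chemical was rinsed out at 5 dpf. Blinded brightfield scoring of tail defects followed at 6 dpf.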

Test [13] can be described thus: CCTE_Padilla_ZF_Score.Blood_pooling: CCTE's 144 Hour Post-fertilization zebrafish Assay Score for Blood Pooling, Padilla Lab (AID 2284415). The procedure, abridged:
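Wild-type outbred zebrafish embryos, one per well in 10% Hanks', exposed from 6–8 hpf in sealed plates at 26C on 14:10 h light:dark, rinsed at 5 dpf. Blinded stereomicroscope scoring of blood pooling at 6 dpf; gain-of-signal versus DMSO.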

Test [14] can be described thus: CCTE_Padilla_ZF_Score.Any: CCTE's 144 Hour Post-fertilization zebrafish Assay Score for Any Mortality or Malformation, Padilla Lab (AID 2284416). The method in brief:
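Wild-type zebrafish embryos with chorions, one per well in 10% Hanks' from 6–8 hpf, dosed in sealed plates at 26 C, 14:10 h light:dark; rinsed at 5 dpf; blinded scoring at 6 dpf for death or malformation, versus DMSO.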

The subject of a further test is SERPINA7 (gene 6906). Kind of test: CCTE_GLTED_hTBG: CCTE's human Thyroxine-binding Globulin (TBG) Inhibition Assay, Great Lakes Toxicology and Ecology Division (GLTED) Lab (AID 2284343; active = hit-call score of the fitted dose curve at least 0.9, where 1 is the maximum;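 note: active chemicals lower fluorescence versus DMSO baseline by displacing probe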). The procedure, abridged:
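Measures how far test chemicals displace ANSA bound to purified human TBG. The read-out is fluorescence at 380 nm excitation and 475 nm emission, taken after 2 h of incubation.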

Test [15] deals with SRY-box transcription factor 17 (SOX17) Protein Expression, Deisenroth Lab, SOX17 (gene 64321). Nature of the test: CCTE_Deisenroth_DEVTOX-GLR_legacy_Sox17: (Legacy) CCTE's DevTox GLR-Endo Assay Evaluation of SRY-box transcription factor 17 (SOX17) Protein Expression, Deisenroth Lab (AID 2284341). To be noted: actives raise or lower the signal. The procedure, abridged:
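Endoderm-differentiation readout in RUES2-GLR human pluripotent cells at 48 h, concentrations spanning 1 nM - 200 uM. Sox17-positive cells divided by total cell count; gain or loss relative to DMSO solvent control, n=4 experimental replicates.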

Test [16] concerns SRY-box transcription factor 2 (SOX2) Protein Expression, Deisenroth Lab, SOX2 (gene 6657). Kind of test: CCTE_Deisenroth_DEVTOX-GLR_legacy_Sox2: (Legacy) CCTE's DevTox GLR-Endo Assay Evaluation of SRY-box transcription factor 2 (SOX2) Protein Expression, Deisenroth Lab (AID 2284346). The procedure, abridged:
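RUES2-GLR human pluripotent cells seeded 24 h, then differentiated 48 h in defined media with two chemical doses 24 h apart (10-point, 1 nM–200 uM). Fixed, nuclear-stained, imaged; % Sox2+ cells (>5x BMAD over endoderm control median), DMSO-subtracted, fitted upward.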

In test [17] the test system is SRY-box transcription factor 17 (SOX17) Protein Expression, Deisenroth Lab, SOX17 (gene 64321). Kind of test: CCTE_Deisenroth_DEVTOX-GLR_Endo_SOX17: CCTE's DevTox GLR-Endo Assay Evaluation of SRY-box transcription factor 17 (SOX17) Protein Expression, Deisenroth Lab (AID 2284413). The method in brief: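 Endpoint: % change in SOX17+ fraction (SOX17+ cells / cell count) vs 0.2% DMSO solvent control. RUES2-GLR reporter cells, 48 h endoderm differentiation, two doses at 24 h intervals, high-content fluorescence imaging, 5 fields/well.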

The test system of test [18] is Brachyury (BRA) Protein Expression, TBXT (gene 6862). Nature of the test: CCTE_Deisenroth_DEVTOX-GLR_Endo_BRA: CCTE's DevTox GLR-Endo Assay Evaluation of Brachyury (BRA) Protein Expression, Deisenroth Lab (AID 2284417). The method in brief: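 Read-out: BRA+ cell count divided by total cell count by high-content imaging (5 fields per well), expressed relative to 0.2% DMSO solvent control. RUES2-GLR cells dosed twice over a 48 h differentiation; concentrations 1 nM - 200 uM.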

Test [19] in a line: CCTE_Deisenroth_DEVTOX-GLR_Endo_CellCount: Viability Assessment in CCTE's DevTox GLR-Endo Assay, Deisenroth Lab (AID 2284420). The procedure, abridged:
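Measured 48 h after dosing: fluorescent nuclei counted by imaging in human RUES2-GLR cells under defined differentiation media, tested at 1 nM - 200 uM. Values are percent cell-count change relative to 0.2% DMSO.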

Inconclusive results are not listed. Active and inactive are the calls of the source. Rule for the calls, unless noted: active = hit-call score of the fitted dose curve at least 0.9, where 1 is the maximum; inactive = score below 0.9.

Consider `O=C(O)C(F)(OC(F)(F)C(F)(F)C(F)(F)F)C(F)(F)F` (stereo unspecified), for which the result in test [1], in test [2], in [3], in test [4], in test [5] and in test [6] was inactive. The molecule was called inactive in test [7], in [8], in [9], in test [10], in test [11] and in test [12]. The call in test [13] and in test [14] was inactive.

`CCCCc1ccc(O)cc1`: the AC50 with SERPINA7 (gene 6906) is 63 µM (active).

For `O=P1(N(CCCl)CCCl)NCCCO1` (stereo unspecified), the molecule was classed as inactive in [15], in [16], in test [17], in [18] and in test [19].

Regarding `FC(F)(F)C(F)(C(F)(F)F)C(F)(F)C(F)(F)CC1CO1` (stereo unspecified), the outcome in test [1], in [2], in test [3], in [4], in test [5] and in [6] was inactive. Moreover, the outcome in test [7], in test [8], in test [9], in test [10], in test [11] and in test [12] was inactive. The molecule was called inactive in test [13] and in test [14].

Regarding `OCC(F)(F)OC(F)(F)C(F)(F)OC(F)(F)C(F)(F)OC(F)(F)CO`, the AC50 was 44.1 µM (active) in the test on SERPINA7 (gene 6906); 64.9 µM (active) in test [2]; 28.9 µM (active) in [3]; 36.7 µM (active) in [4]; 28.9 µM (active) in test [5]; 36.7 µM (active) in test [6]. The half-maximal activity concentration (AC50) in [8] was 18 µM (active). For the same molecule, the molecule was called inactive in test [7], in test [9], in test [10], in test [11], in test [12] and in test [13]. Also, the outcome in test [14] was inactive.

With `C=CC(=O)OCC(F)(F)C(F)F`, the call in [1], in test [2], in test [3], in test [5], in [7] and in [9] was inactive. Also, the result in test [11], in test [12] and in test [13] was inactive. Moreover, the AC50 in [4] was 54.6 µM (active); in test [6] it was 54.6 µM (active); in test [8], 23.3 µM (active); in test [10] it was 8.88 µM (active); in test [14], 9.85 µM (active).

Take `O=P(Oc1ccccc1)(Oc1ccccc1)Oc1ccccc1`: the concentration at half-maximal activity (AC50) with SERPINA7 (gene 6906) was 3.18 µM (active).

As for `c1ccc(OP(Oc2ccccc2)Oc2ccccc2)cc1`, in the test with SERPINA7 (gene 6906), the molecule was called inactive.

On to `CCCCCCCc1ccc(O)cc1`, for which, in the test with SERPINA7 (gene 6906), the concentration at half-maximal activity (AC50) was 18.5 µM (active).

As to `O=S(=O)(F)C(F)(F)C(F)(F)C(F)(F)C(F)(F)C(F)(F)C(F)(F)C(F)(F)C(F)(F)F`, the call in [2], in test [3], in [4], in test [5], in test [6] and in test [7] was inactive. Also, the molecule was called inactive in test [8], in [9], in test [10], in [11], in test [12] and in [13]. The outcome in test [14] was inactive.

Consider `CCC(C)(C)c1ccc(O)cc1`, for which the AC50 in the test with SERPINA7 (gene 6906) was 50 µM (active).

For `O=C(O)C(F)(F)C(F)(F)C(=O)O`, the molecule was classed as inactive in test [2], in test [3], in [4], in test [5], in test [6] and in test [7]. The molecule was classed as inactive in test [8], in test [9], in test [10], in test [11], in test [12] and in test [13]. Moreover, in [14], the molecule was called inactive.

Regarding `CCCN(CCC)c1c([N+](=O)[O-])cc(C(C)C)cc1[N+](=O)[O-]`, the AC50 with SERPINA7 (gene 6906) was 11.7 µM (active).

As for `OCC(F)(F)OC(F)(F)C(F)(F)OC(F)(F)CO`, the call in [2], in test [3], in test [4], in [5], in test [6] and in test [7] was inactive. For the same molecule, the molecule was classed as inactive in test [8], in test [9], in test [10], in test [11], in test [12] and in [13]. Moreover, the result in [14] was inactive.
